# Data: PubChem BioAssay (NCATS)
# Inconclusive results are not listed. Calls of active or inactive are those of the source. Calls follow the shape of the dose curve; as a rule, active = well fitted inhibition curve with a large enough effect; inconclusive = small, poorly fitted or top-dose-only effect; inactive = flat fitted curve, though single readings scatter.
# Molecular target: Calcium and integrin-binding protein 1 (Homo sapiens) (UniProt Q99828)
# Assay: Primary qHTS for Identification of Calcium Integrin Binding Protein 1 (CIB1) Competitor (AID 1508620);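 also: GST tagged CIB1 binding a fluorescein labelled alphaIIb integrin peptide tracer; top concentration of the series differs between compounds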
# Settings: CIB1-GST / FITC-alphaIIb peptide fluorescence polarization; series mostly up to 114 µM; activity change, negative = inhibition: at the top concentration
# Summary of the method: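 CIB1-GST (1 uM final) and compound incubated 15 min at room temperature before adding FITC-alphaIIb peptide tracer (100 nM final). Competition for binding read by fluorescence polarization (ex 480, em 540) after another 15 min at room temperature.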
# % is scaled to controls: 0 for no effect and ±100 for the full control effect.
# Calcium and integrin-binding protein 1 (Homo sapiens), sequence (Q99828 whole entry, looked up): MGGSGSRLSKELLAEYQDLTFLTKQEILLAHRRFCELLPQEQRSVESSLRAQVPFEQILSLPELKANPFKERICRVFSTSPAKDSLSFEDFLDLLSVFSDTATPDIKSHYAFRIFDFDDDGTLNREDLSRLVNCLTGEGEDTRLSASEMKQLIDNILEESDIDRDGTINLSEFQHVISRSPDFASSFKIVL
Compound,"activity change, negative = inhibition",Potency
CC(=O)Nc1sc2c(c1-c1nc(-c3ccccc3)cs1)CCN(C(C)C)C2,6.35% (inactive),
Cc1ccc(NC(=O)c2cnn3c(C)cc(C)nc23)c(C)c1,2.89% (inactive),
CCN1CCN(C(=S)c2ccc(O)cc2)CC1,-2.73% (inactive),
O=[S+]([O-])(Nc1ccc(-c2nc3ccccc3[nH]2)cc1)c1ccc2c(c1)CCO2,0.754% (inactive),
N#Cc1cccc(NC(=O)Nc2nnc(-c3ccncc3)s2)c1,3.15% (inactive),
S=C(NCCCc1cnc[nH]1)NCCN(Cc1ccc(Cl)c(Cl)c1)c1ccc(Br)cn1,-8.2% (inactive),
O=C(Nc1ccccc1F)c1ccc(O)c2ncccc12,-14.6% (inactive),
Fc1ccc(-c2noc(CCCCSc3nnc(-c4cccc5ccccc45)o3)n2)cc1,,inactive
Cc1nc(CNc2ncnc3ccc(-c4oc(-c5ccccc5)nc4C)cc23)cs1,-2.42% (inactive),
Cc1ccc(-c2ccc(=O)n(CC(=O)NCCc3ncc[nH]3)n2)cc1,0.341% (inactive),
Cn1c2cc(CO)sc2c2cnn(Cc3ccccc3F)c(=O)c21,-2.78% (inactive),
N#Cc1ccccc1CNc1nc2ncc(Br)cc2[nH]1,-6.43% (inactive),
Cc1ccnc(CC(=S)N2CCN(c3cccc(C(F)(F)F)c3)CC2)c1,-25.1% (inactive),
O=C(O)CNc1cccc(-c2nn3c(=O)cc(N4CCNCC4)nc3s2)c1,-10.9% (inactive),
COc1cccc(C2c3c(ncn(-c4ccccc4SC)c3=N)Oc3ccc4ccccc4c32)c1 (stereo not given),8.09% (inactive),
Cc1cccc(-n2cnc3cc(C(=O)N4CCCC(C(F)(F)F)C4)ccc32)c1 (stereo not given),-0.102% (inactive),
O=C(Nc1ccc(-c2nc3ccccc3[nH]2)cc1)c1ccc2ncsc2c1,-5.53% (inactive),
CC(C)(C)OC(=O)Cc1nnc(-c2nc3ccccc3[nH]2)s1,-11.6% (inactive),
COc1c(Cl)cccc1NC(=O)c1c(NC(=O)Cc2ccccc2)sc2c1CCCC2,0.681% (inactive),
CN(C)c1cccc(-c2ncnc(N3CCC(C(N)=O)CC3)n2)c1,5.23% (inactive),

Compound,"activity change, negative = inhibition",Potency
N#Cc1c(-c2cc(C(F)(F)F)cc(C(F)(F)F)c2)no[n+]1[O-],2.24% (inactive),
CC(C)(C)c1ccc(NC(=O)c2cccs2)cn1,-1.02% (inactive),
O=S(=O)(c1ccc2c(c1)OCCO2)N1CCN(S(=O)(=O)c2cc(F)c(Br)cc2F)CC1,1.56% (inactive),
Fc1ccc(CNc2nc(-c3ccccc3C(F)(F)F)nc3ccccc23)cc1,2.13% (inactive),
COc1cccc(CNc2ccc(S(=O)(=O)Nc3ccccn3)cc2)c1O,-3.9% (inactive),
O=C1CCc2cc(S(=O)(=O)Nc3ccc(Cl)c(Cl)c3)c(F)cc2N1,,inactive
O=S(=O)(c1ccc2c(c1)OCCO2)N1CCN(S(=O)(=O)c2ccco2)CC1,0.0515% (inactive),
Oc1ccc(CNc2ccc(F)cc2Cl)c2cccnc12,18.8% (inactive),
Cc1cc(C)nc(NC(=S)N2CCN(c3nccs3)CC2)c1,,inactive
Cc1cncc(NC(=S)N2CCN(c3cccc(C(F)(F)F)c3)CC2)c1,4.35% (inactive),
O=S(=O)(c1cccc(F)c1)N1CCN(S(=O)(=O)c2ccc3c(c2)OCCO3)CC1,-4.8% (inactive),
Clc1cccc(-c2ccc3ncnc(NCc4ccc5c(c4)OCO5)c3c2)c1,2.27% (inactive),
Cc1ccnc(NC(=S)N2CCN(c3cccc(Cl)c3Cl)CC2)c1,-27.9% (inactive),
Oc1ccc(CNc2nccc3ccccc23)c2cccnc12,0.4% (inactive),
Fc1ccc(Nc2nc(-c3ccncc3)nc3ccccc23)cc1F,-3.73% (inactive),
Cc1cc(C)nc(NC(=S)N2CCN(c3nc(C)cnc3C)CC2)c1,1.5% (inactive),
COc1cccc(CN2C(=O)c3ccccc3NC2c2ccc(OC)c(COc3ccc(NC(C)=O)cc3)c2)c1 (stereo not given),3.22% (inactive),
COc1cccc(CNc2ccc(S(=O)(=O)Nc3ccc(N4CCNCC4)cc3)cc2)c1O,-3.5% (inactive),
COc1ccc(-c2csc(N3CCC(C(N)=O)CC3)n2)cc1,-3.29% (inactive),
COc1ccc(S(=O)(=O)NC2CCN(C#N)CC2)cc1,-0.631% (inactive),
